Assay [1] deals with Lysosomal acid glucosylceramidase (Homo sapiens) (UniProt P04062). Description: Glucocerebrosidase-p2 (AID 348; in the data active means potency below about 10 µM; further: potency means the concentration at half of the fitted maximal effect). The following applies: purified GBA, blue fluorogenic substrate, 40 min. The method, boiled down: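 Compounds titrated from 0.6 nM upwards against 0.2 nM enzyme in pH 5.9 citric acid/KH2PO4, taurocholate, tween-20; blue fluorogenic substrate 80 uM, 40 min room temperature, stopped and read Ex 365/Em 440 for AC50.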
Sequence of Lysosomal acid glucosylceramidase (Homo sapiens) (P04062 whole entry, looked up): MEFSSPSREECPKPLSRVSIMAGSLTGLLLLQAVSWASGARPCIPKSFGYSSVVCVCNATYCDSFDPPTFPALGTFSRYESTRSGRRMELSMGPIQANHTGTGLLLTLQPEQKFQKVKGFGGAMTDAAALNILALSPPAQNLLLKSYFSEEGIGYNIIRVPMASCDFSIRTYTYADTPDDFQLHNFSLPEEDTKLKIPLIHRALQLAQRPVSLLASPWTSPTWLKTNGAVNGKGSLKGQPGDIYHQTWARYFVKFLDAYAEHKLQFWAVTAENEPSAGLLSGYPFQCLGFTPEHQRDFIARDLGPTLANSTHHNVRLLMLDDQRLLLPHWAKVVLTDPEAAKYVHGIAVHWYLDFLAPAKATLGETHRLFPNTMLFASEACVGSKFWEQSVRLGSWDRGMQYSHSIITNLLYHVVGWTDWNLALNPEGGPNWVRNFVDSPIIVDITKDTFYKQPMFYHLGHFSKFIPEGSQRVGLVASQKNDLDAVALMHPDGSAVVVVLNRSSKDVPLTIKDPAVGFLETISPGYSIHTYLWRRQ

Assay [2] in a line: AP1 Signaling Pathway (AID 357; active means well fitted curve in either direction with a large enough effect, not every such curve was filed as active;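 further: ME-180 reporter cells stimulated with EGF at its EC50 level; on the % scale 0 is the no-effect control and ±100 the full control effect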). Particulars: ME-180 AP-1-bla reporter, EGF-induced, beta-lactamase ratio, 5 h; at 7.69 µM (top of the series) unless noted. The method in brief: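 Modulation of EGF-driven AP-1 transcription was assessed with a beta-lactamase reporter in ME-180 cells. Compound and EC50 EGF were co-incubated 5 hours at 37 °C before 2.5-hour CCF4 loading at room temperature and dual-emission reading.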

Assay [3] addresses Cytochrome P450 1A2 (Homo sapiens) (UniProt P05177). Description: p450-cyp1a2 (AID 410; calls by dose curve; further: potency means the concentration at half of the fitted maximal effect). The following applies: recombinant CYP1A2, luciferin-ME demethylation, luminescence; series mostly up to 57 µM. The method, boiled down: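 Luminescent readout of luciferin formed from Luciferin-ME by human CYP1A2; data normalized against complete inhibition by 57 uM furafylline. Enzyme 20nM, substrate 100uM at Km, 100mM KPO4 buffer, 60 min reaction at room temperature.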

Assay [4] can be described thus: NFAT Signaling Pathway (AID 444; active means well fitted curve in either direction with a large enough effect, not every such curve was filed as active;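 further: carbachol stimulus at about its EC50 of 1 µM final; on the % scale 0 is the no-effect control and ±100 the full control effect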). Particulars: Jurkat NFAT-bla M1, carbachol, beta-lactamase ratio, 5 h; at 7.69 µM (top of the series) unless noted. The method, boiled down: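 Jurkat cells carrying an NFAT-driven β-lactamase reporter and co-transfected muscarinic M1 receptor were treated with compound plus carbachol (1 uM final, an EC50 level) for 5 h at 37 °C. CCF4 loading followed for 1 h at RT; 460/530 nm ratio gave %activity.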

Assay [5] can be described thus: Stat Signaling Pathway (AID 446; active means well fitted curve in either direction with a large enough effect, not every such curve was filed as active;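 further: ME-180 cervical cancer cells given 40 pM IL-6 alongside compound; SIE-controlled beta-lactamase reporter measured as 460/530 nm FRET emission ratio; on the % scale 0 is the no-effect control and ±100 the full control effect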). The following applies: ME-180 (cervical carcinoma) SIE beta-lactamase reporter, IL-6 stimulated, 5 h; at 7.69 µM (top of the series) unless noted. The method in brief: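 IL-6/STAT signaling read in ME-180 cells via an SIE beta-lactamase reporter. Stimulus was 40 pM IL-6 (its AC50) for 5 hrs, so both activation and inhibition register.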
The target in assay [6] is Glucocorticoid receptor (Homo sapiens) (UniProt P04150). Description: GR-GFP Redistribution (AID 450;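 active means compounds whose dose series gives a full or clear partial fitted curve of increased nuclear translocation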; further: potency means the concentration at half of the fitted maximal effect). The following applies: U2OS GR-GFP nuclear translocation, laser cytometry, 2 h.
Sequence of Glucocorticoid receptor (Homo sapiens) (P04150 whole entry, looked up, the tested form may be a part): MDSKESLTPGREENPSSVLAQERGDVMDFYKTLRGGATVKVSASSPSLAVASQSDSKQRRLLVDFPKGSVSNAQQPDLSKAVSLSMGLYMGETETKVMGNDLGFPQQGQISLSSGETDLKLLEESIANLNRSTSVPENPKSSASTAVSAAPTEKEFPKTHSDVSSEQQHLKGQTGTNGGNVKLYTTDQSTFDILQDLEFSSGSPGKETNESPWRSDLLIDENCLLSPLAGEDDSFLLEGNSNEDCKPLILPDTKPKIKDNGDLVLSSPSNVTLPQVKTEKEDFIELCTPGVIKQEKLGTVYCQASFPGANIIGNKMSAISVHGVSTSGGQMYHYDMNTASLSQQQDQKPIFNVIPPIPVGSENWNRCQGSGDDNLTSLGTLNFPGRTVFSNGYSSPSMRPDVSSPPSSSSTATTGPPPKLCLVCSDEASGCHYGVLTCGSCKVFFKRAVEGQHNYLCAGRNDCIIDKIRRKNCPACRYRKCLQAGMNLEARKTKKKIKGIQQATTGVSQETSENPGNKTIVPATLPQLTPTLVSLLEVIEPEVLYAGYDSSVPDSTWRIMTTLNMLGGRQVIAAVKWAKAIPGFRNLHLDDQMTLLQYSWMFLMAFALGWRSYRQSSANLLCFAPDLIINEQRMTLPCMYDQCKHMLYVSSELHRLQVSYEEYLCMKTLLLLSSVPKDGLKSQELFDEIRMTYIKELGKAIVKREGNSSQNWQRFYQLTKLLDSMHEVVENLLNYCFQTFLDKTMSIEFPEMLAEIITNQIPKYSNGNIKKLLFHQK
Assay [7] has the same target. Description: GR-EFC Redistribution (AID 451; calls by dose curve; further: potency means the concentration at half of the fitted maximal effect). The following applies: CHO-K1 GR-EFC translocation, beta-gal luminescence, 2 h. The method, boiled down: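 CHO-K1 cells stably expressing nuclear-localized β-gal enzyme acceptor and GR fused C-terminally to the enzyme donor fragment; ligand-driven nuclear translocation restores β-gal by complementation. Compounds titrated up to 46 uM final, 2 h at 37 °C; luminescence read.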

Assay [8] deals with Mitogen-activated protein kinase 10 (Mus musculus) (UniProt Q61831). Description: JNK3 AlphaScreen Assay (AID 530; active means well fitted curve in either direction with a large enough effect, not every such curve was filed as active;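 further: kinase came from lysate of stimulated human HepG2 cells; signal reports phosphorylation of biotinylated GST-cJun 1-79 at Ser73 with 10 µM ATP; on the % scale 0 is the no-effect control and ±100 the full control effect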). The following applies: JNK3 lysate, c-Jun phosphorylation; series mostly up to 57.1 µM. The method in brief: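 Inhibitors reduce antibody binding to phosphorylated biotin-cJun, lowering AlphaScreen luminescence. Lysates from HepG2 cells pre-activated by IL-1beta plus TNF-alpha supplied JNK3; compounds were titrated.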

For assay [9], the target named is 3',5'-cyclic-AMP phosphodiesterase 4B (Homo sapiens) (UniProt Q07343). Description: qHTS Assay for Inhibitors of PDE-IV (AID 607; active means well fitted activation curve with a large enough effect in the main read-out, with a control signal flat, not every such curve was filed as active; further: % of control where 0% means no effect). The following applies: HEK293 ACTOne CNG channel cells, membrane potential fluorescence; series mostly up to 22.9 µM. The method, boiled down:
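Live HEK293 cells with a modified cyclic nucleotide-gated (CNG) channel report intracellular cAMP via membrane-potential dye fluorescence (ex 535/em 590 nm). Endogenous PDE-IV was targeted. Compounds were tested at up to 22.9 uM final; RO 20-1724 100 uM served as control.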
On the technique in general: In qHTS, concentration-response curves come from the screen itself.

The target in assay [10] is Cytochrome P450 3A4 (Homo sapiens) (UniProt P08684). Description: qHTS Assay for Inhibitors and Substrates of Cytochrome P450 3A4 (AID 884). Further: potency means the concentration at half of the fitted maximal effect; nearly all actives have a fitted effect of over 50% in size. Particulars: recombinant CYP3A4, Luciferin-PPXE luminescence; series mostly up to 57.1 µM. The method in brief: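 20 nM human CYP3A4 with 25 uM Luciferin-PPXE (at KM) in 200 mM KPO4, preincubated 10 min with compound; NADPH regeneration started a 60 min RT reaction. Luciferin detected by luminescence, normalized to 57 uM ketoconazole as full inhibition.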
Sequence of Cytochrome P450 3A4 (Homo sapiens) (P08684 whole entry, looked up): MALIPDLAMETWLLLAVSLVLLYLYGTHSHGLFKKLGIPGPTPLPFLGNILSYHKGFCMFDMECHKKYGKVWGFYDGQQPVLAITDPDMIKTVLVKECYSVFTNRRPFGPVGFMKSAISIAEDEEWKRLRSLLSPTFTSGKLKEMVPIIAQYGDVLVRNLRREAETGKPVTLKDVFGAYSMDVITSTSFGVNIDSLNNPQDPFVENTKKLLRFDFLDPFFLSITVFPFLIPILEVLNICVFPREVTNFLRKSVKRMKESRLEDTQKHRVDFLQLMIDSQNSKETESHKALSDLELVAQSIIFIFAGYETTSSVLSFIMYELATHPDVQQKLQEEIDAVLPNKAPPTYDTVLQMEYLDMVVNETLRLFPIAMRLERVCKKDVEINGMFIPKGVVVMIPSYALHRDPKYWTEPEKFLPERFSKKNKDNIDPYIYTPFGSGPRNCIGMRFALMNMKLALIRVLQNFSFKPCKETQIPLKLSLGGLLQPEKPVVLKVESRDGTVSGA

Assay [11] has the same target. Description: qHTS Assay for Activators of Cytochrome P450 3A4 (AID 885). Further: nearly all actives have a fitted effect of over 65% in size. The following applies: recombinant CYP3A4, Luciferin-PPXE luminescence, 60 min; series mostly up to 57.1 µM. The method, boiled down: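 Quantitative HTS format: compounds preincubated with 20nM human CYP3A4 and Luciferin-PPXE substrate at KM, reaction started by NADPH regeneration, stopped after 60 min, luciferase luminescence read 20 min later.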

Assay [12] in a line: qHTS Assay for Lipid Storage Modulators (AID 1519; calls by dose curve). The following applies: Drosophila S3 cells, BODIPY lipid droplet/cell ratio, laser cytometry, cells loaded with oleic acid; for activity change, negative = inhibition: at 57.5 µM (top of the series). The method in brief:
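Cells seeded at 5,000 per well were treated with compounds over a concentration series and loaded with oleic acid (400 uM, as added). Lipid droplet fluorescence (488 nm excitation, 500-530 nm channel) was read by laser-scanning cytometry and normalized to 20 uM Triacsin C.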

Assay [13] has as its target Dual specificity protein kinase CLK4 (Homo sapiens) (UniProt Q9HAZ1). Description: qHTS Assay for Inhibitors of CDC-like Kinase 4 (Kinase-Glo Assay) (AID 1770). Further: on the % scale 0 is the no-effect control and ±100 the full control effect; nearly all actives have a fitted effect of over 65% in size. The following applies: recombinant Clk4, Kinase-Glo ATP depletion luminescence; series mostly up to 66.7 µM. The method, boiled down: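 Recombinant human Clk4 (25 nM) phosphorylated RS repeat peptide (100 uM) with 1 uM ATP in Tris pH 7.5/MgCl2/EGTA/DTT/Triton buffer for 4.5 h at room temperature. Residual ATP was quantified by Kinase-Glo luciferase luminescence.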

For assay [14], the target named is Ubiquitin carboxyl-terminal hydrolase 1 (Homo sapiens) (UniProt O94782). Description: Inhibitors of USP1/UAF1: Pilot qHTS (AID 504865).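 Further: rhodamine fluorescence freed from ubiquitin-rhodamine substrate followed over time; top concentration of the series differs between compounds; on the % scale 0 is the no-effect control and ±100 the full control effect; nearly all actives have a fitted effect of over 35% in size.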 The following applies: purified USP1/UAF1, Ub-rhodamine cleavage fluorescence; series mostly up to 54.9 µM. The method in brief:
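USP1/UAF1 complex (1nM) preincubated with compound 15 min at room temperature, then Ub-Rho substrate (150nM final) added. Fluorescence read kinetically at 480/540 nm, 6 reads every 60 seconds. Buffer: 50mM HEPES pH 7.8, 0.5mM EDTA, 0.1 mg/ml BSA, 1mM TCEP, 0.01% Tween-20.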

A short description of assay [15]: Confirmation and Secondary Assay for Modulators of Hemoglobin Beta Chain Splicing at IVS2 654 locus (AID 910).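 Further: per-well total GFP intensity by laser scanning cytometry after 2-day treatment; % of control where 0% means no effect.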 Particulars: HeLa EGFP-654 splicing reporter, GFP fluorescence, 48 h; series mostly up to 38.3 µM. The method in brief:
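HeLa cells stably carrying EGFP interrupted by mutant beta-globin IVS2-654 intron (CMV-driven) were treated with compound for 2 days at 37C; corrected splicing was scored as total peak GFP intensity per well (488 nm excitation, 500-520 nm emission).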

Assay [16] in a line: Confirmation and Secondary Assay for Modulators of Hemoglobin Beta Chain Splicing at IVS2 705 locus (AID 930).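 Further: HeLa cells stably expressing the EGFP-705 splicing reporter; GFP fluorescence per well restored by corrected splicing of the IVS2-705 intron in EGFP; % of control where 0% means no effect.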 The following applies: HeLa EGFP-705 splicing reporter, GFP fluorescence, 48 h; series mostly up to 38.3 µM. The method in brief:
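HeLa EGFP-705 reporter; 500 cells/well, o/n 37C 5% CO2; cpd 2 d; 488 ex/500-520 em laser scan; total peak GFP intensity/well. Ref: 500 nM […] antisense PNA.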

In assay [17] the target is Rap guanine nucleotide exchange factor 3 (Homo sapiens) (UniProt O95398). Description: Confirmatory qHTS for agonist of cAMP-regulated guanine nucleotide exchange factor 3 (EPAC1) (AID 1645881).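 Further: EPAC1 catalysed release of BODIPY-GDP from Rap1B seen as fluorescence loss; 100% = effect of cAMP agonist control; nearly all actives have a fitted effect of over 75% in size.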 The following applies: EPAC1 Rap1B BODIPY-GDP exchange fluorescence; series mostly up to 154 µM.
Assay [18] concerns the target Rap guanine nucleotide exchange factor 4 (Homo sapiens) (UniProt Q8WZA2). Description: Confirmatory qHTS for agonist of cAMP-regulated guanine nucleotide exchange factor 4 (EPAC2) (AID 1645884).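 Further: nucleotide exchange releases bodipy-GDP from Rap1 and this lowers its fluorescence; on the % scale 0 is the no-effect control and ±100 the full control effect; nearly all actives have a fitted effect of over 65% in size.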 The following applies: EPAC2 GEF activity, Rap1B-BODIPY-GDP fluorescence; series mostly up to 154 µM.
Where [19] appears, read: measured here: cell count channel max response.
Where [20] appears, read: measured here: lipid channel max response.

Inconclusive results are not listed. Activity calls are given as the source filed them. Unless noted, the call rests on the fitted dose curve; in most records, active means well fitted curve in the direction sought with a large enough effect; inconclusive means small, poorly fitted or top-dose-only effect, or another doubt; inactive means no such curve, though single readings can be large; an effect the other way counts as inactive or inconclusive. Where only a bound is given, the exact number is not on record here.

The text below walks through data of PubChem BioAssay (NCATS).

Sequence of Ubiquitin carboxyl-terminal hydrolase 1 (Homo sapiens) (O94782 whole entry, looked up): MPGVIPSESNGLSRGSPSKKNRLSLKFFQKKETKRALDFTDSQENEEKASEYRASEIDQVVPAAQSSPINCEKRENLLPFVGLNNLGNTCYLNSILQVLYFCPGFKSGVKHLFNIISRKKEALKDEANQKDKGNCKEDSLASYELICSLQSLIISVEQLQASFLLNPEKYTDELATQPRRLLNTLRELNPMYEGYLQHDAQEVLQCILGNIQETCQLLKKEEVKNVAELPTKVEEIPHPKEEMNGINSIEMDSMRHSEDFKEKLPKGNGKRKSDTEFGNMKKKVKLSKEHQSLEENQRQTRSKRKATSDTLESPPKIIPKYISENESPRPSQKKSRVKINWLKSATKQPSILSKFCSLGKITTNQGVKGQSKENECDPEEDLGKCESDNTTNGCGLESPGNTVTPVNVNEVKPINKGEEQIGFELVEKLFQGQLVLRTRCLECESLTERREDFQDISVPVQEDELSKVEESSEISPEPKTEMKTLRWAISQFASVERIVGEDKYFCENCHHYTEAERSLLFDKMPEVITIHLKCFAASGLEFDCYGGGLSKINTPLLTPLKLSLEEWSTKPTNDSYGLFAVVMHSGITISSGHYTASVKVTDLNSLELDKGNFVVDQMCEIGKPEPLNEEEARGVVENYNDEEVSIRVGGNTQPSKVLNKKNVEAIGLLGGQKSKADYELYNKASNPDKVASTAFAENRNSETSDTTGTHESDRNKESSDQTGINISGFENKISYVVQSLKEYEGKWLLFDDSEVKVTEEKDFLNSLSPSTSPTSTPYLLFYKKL
Sequence of Cytochrome P450 1A2 (Homo sapiens) (P05177 whole entry, looked up): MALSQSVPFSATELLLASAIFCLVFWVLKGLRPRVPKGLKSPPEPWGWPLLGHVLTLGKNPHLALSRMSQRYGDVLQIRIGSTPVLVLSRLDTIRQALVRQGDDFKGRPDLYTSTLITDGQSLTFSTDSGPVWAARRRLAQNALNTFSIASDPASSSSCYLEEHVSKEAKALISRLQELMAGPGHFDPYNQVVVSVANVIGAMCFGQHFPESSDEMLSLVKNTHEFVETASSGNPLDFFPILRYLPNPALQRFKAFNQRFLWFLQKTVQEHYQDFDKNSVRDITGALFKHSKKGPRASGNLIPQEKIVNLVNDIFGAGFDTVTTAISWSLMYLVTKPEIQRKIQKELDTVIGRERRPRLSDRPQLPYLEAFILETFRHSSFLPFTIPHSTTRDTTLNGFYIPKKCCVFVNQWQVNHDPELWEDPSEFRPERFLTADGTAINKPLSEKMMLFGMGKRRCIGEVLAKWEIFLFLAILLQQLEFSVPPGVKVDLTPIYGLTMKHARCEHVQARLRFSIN
Sequence of Dual specificity protein kinase CLK4 (Homo sapiens) (Q9HAZ1 whole entry, looked up): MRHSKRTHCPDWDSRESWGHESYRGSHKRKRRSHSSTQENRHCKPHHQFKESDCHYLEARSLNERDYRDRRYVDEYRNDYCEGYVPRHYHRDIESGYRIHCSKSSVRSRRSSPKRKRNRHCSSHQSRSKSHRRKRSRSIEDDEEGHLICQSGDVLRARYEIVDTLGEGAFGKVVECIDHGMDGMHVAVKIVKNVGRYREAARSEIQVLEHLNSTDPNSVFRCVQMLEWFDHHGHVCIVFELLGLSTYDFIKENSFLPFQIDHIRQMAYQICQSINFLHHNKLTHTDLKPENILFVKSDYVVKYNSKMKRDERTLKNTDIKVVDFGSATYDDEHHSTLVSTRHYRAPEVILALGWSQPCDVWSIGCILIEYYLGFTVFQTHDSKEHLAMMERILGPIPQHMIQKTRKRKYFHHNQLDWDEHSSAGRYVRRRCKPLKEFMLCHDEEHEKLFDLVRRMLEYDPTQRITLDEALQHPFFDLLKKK
Sequence of 3',5'-cyclic-AMP phosphodiesterase 4B (Homo sapiens) (Q07343 whole entry, looked up): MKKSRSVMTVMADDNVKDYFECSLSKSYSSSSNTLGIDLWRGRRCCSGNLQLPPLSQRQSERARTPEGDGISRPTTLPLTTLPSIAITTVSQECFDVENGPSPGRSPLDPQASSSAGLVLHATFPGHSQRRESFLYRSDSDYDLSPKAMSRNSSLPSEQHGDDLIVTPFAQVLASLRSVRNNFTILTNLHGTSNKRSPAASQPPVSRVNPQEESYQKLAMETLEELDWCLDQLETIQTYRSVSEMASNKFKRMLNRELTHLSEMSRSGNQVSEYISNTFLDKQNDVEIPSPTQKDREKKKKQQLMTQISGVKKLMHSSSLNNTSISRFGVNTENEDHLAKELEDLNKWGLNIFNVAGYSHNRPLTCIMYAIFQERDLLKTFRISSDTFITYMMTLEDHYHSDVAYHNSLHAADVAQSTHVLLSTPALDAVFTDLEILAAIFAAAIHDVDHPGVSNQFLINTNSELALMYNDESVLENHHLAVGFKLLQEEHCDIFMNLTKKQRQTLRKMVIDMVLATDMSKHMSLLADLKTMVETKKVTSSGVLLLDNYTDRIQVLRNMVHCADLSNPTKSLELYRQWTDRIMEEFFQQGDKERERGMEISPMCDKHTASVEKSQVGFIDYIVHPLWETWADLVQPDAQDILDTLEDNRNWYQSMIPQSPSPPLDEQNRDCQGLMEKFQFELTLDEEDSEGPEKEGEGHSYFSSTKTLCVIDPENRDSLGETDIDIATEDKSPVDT

Regarding `COCCn1c(=O)c(CCc2ccccc2)nc2cnc(Oc3ccc(OC)cc3)nc21`, the Potency in assay [1] is > 11.4 µM (inactive); in [3], 15.8 µM (active); in assay [6], > 9.22 µM (inactive); in assay [7], > 46 µM (inactive); in [10], 3.16 µM (active). In addition, the activity change, negative = inhibition in assay [2] is -14.8% (inactive); in assay [4], 2.36% (inactive); in assay [12], -2.61% (inactive). For the same compound, the activity, negative = inhibition in assay [5] was -17% (inactive). Besides, the Potency result in assay [8], in assay [9], in [11], in assay [13] and in assay [14] was “inactive” in each case. The max response in assay [12] (setting [19]) worked out at 5.1%; in assay [12] (setting [20]) it was 2.19%.

With `CNC(=O)[C@H]1O[C@@H](n2cnc3c(N)ncnc32)[C@H](O)[C@H]1O`, in [12], the activity change, negative = inhibition was -1.94% (inactive). For the same compound, the max response was -22.6% in assay [12] (setting [19]) and -24.5% in assay [12] (setting [20]).

Regarding `COC(=O)CC1C2(C)CC34OC5(C)O[C@@]6(C7/C(=C(/OC)C(C)C)C(=O)OC(c8ccoc8)[C@@]7(C)C(OC(=O)C(C)C)C(OC)[C@]6(O5)[C@@]13C)C(OC)[C@]4(OC)C2OC(C)=O` (stereo not given in full), the Potency in assay [10] is 2.51 µM (active). The Potency result in assay [11], in assay [15], in [17] and in assay [18] was “inactive” each time. For the same compound, the result in [16] was inactive. In addition, the activity change, negative = inhibition in [12] was -17.5% (inactive). The max response was 1.3% in assay [12] (setting [19]) and -14.4% in assay [12] (setting [20]).

Consider `O=c1c(-c2ccc(F)cc2)nc2cnc(N3CCNCC3)nc2n1Cc1cccs1`, for which the Potency in assay [1] was > 11.4 µM (inactive); in assay [3] it was 10 µM (active); in assay [6], > 9.22 µM (inactive); in assay [7], > 46 µM (inactive). For the same compound, the activity change, negative = inhibition is 200% [activator] (active) in [4] and 1.91% (inactive) in assay [12]. Moreover, the Potency result in [9], in assay [11], in assay [13] and in assay [14] was “inactive” in each case. Besides, the max response in [12] (setting [19]) was 8.56%; in assay [12] (setting [20]), 9.26%.

For the compound `CN1CCN(c2ncc3ncc(=O)n(Cc4ccc(F)cc4)c3n2)CC1`, the Potency is > 11.4 µM (inactive) in [1], 25.1 µM (active) in assay [3], > 9.22 µM (inactive) in [6] and > 46 µM (inactive) in assay [7]. The activity change, negative = inhibition was -13.9% (inactive) in [2], -8.56% (inactive) in assay [4] and 2.71% (inactive) in assay [12]. Further, the activity, negative = inhibition in [5] was -18.8% (inactive). Moreover, the Potency result in [8], in assay [9], in assay [11], in [13] and in assay [14] was “inactive” in each case. Also, the max response in assay [12] (setting [19]) was determined as 5.89%; in assay [12] (setting [20]), 7.12%.
